Laboratory results taken from PubChem BioAssay AID1159580 (chemical genetic matrix, 2015).
“And” between values parts separate entries of the source, which are not always exact repeats. Equal values may be shown once. The campaign covered roughly 5,500 compounds. About 2,000 (36%) were called active. Not shown: some 18% with an inconclusive outcome. Cut-off read from the data, not from the text of the source: active = normalized growth mostly below about 0.91 (no sharp cut-off); inconclusive = no clear call, values can overlap the other calls; inactive = mostly above about 0.92. This is one part of the list.

Assay: chemical genetic growth profiling, strain panel (AID 1159580);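 note: tested at 20 µM; growth read once vehicle control cultures reached saturation at 30 °C; 1 = growth at the plate median or of vehicle wells; lower values mean less growth of the strain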
Conditions: S. cerevisiae deletion strains, growth OD

Measured: normalized growth

C[C@H]1C(=O)O[C@@H]2CCN3CC=C(COC(=O)[C@](C)(O)[C@]1(C)O)[C@H]23
inactive: locus YAL021C, strain ccr4, hits give low values 1 | locus YAL026C, strain drs2, hits give low values 0.991 | locus YAL030W, strain snc1, hits give low values 0.989 | locus YBL061C, strain skt5, hits give low values 0.995 | locus YBR009C, strain hhf1, hits give low values 0.993 | locus YBR021W, strain FUR4, hits give low values 0.978 | locus YBR023C, strain chs3, hits give low values 0.995 | locus YBR171W, strain sec66, hits give low values 0.987 | locus YBR229C, strain ROT2, hits give low values 0.989 | locus YBR231C, strain swc5, hits give low values 0.984 | locus YBR279W, strain paf1, hits give low values 0.99 | locus YCL011C, strain gbp2, hits give low values 0.997 | locus YCL016C, strain dcc1, hits give low values 0.999 | locus YCL029C, strain bik1, hits give low values 0.99 | locus YCL069W, strain vba3, hits give low values 0.995 | locus YCR088W, strain abp1, hits give low values 0.992 | locus YDL005C, strain med2, hits give low values 0.992 | locus YDL035C, strain GPR1, hits give low values 0.999 | locus YDL040C, strain nat1, hits give low values 0.991 | locus YDL074C, strain BRE1, hits give low values 1.02 | locus YDL101C, strain DUN1, hits give low values 0.99 | locus YDL134C, strain PPH21, hits give low values 0.968 | locus YDL185W, strain tfp1, hits give low values 0.984 | locus YDL192W, strain arf1, hits give low values 0.981 | locus YDR001C, strain nth1, hits give low values 0.99 | locus YDR069C, strain doa4, hits give low values 0.99 | locus YDR101C, strain arx1, hits give low values 0.994 | locus YDR137W, strain rgp1, hits give low values 0.972 | locus YDR159W, strain sac3, hits give low values 0.984 | locus YDR162C, strain NBP2, hits give low values 0.996 | locus YDR195W, strain ref2 0.945 | locus YDR297W, strain sur2, hits give low values 0.998 | locus YDR318W, strain mcm21, hits give low values 0.996 | locus YDR334W, strain swr1, hits give low values 0.995 | locus YDR335W, strain msn5, hits give low values 0.989 | locus YDR388W, hits give low values 0.997 | locus YDR392W, strain spt3, hits give low values 0.995 | locus YDR502C, strain sam2, hits give low values 0.99 | locus YEL003W, strain gim4, hits give low values 0.991 | locus YEL037C, strain rad23, hits give low values 0.996 | locus YEL061C, strain CIN8 (second series), hits give low values 0.99 | locus YEL061C, strain CIN8, hits give low values 0.995 | locus YER015W, strain faa2, hits give low values 0.998 | locus YER016W, strain bim1, hits give low values 0.989 | locus YER110C, hits give low values 0.986 | locus YER111C, strain swi4, hits give low values 0.969 | locus YER155C, strain BEM2 (second series), hits give low values 0.937 | locus YER155C, strain BEM2, hits give low values 0.988 | locus YER167W, strain BCK2, hits give low values 0.982 | locus YFR010W, strain ubp6, hits give low values 0.99 | locus YGL078C, strain dbp3, hits give low values 0.988 | locus YGL086W, strain mad1, hits give low values 1.01 | locus YGL167C, strain pmr1, hits give low values 0.994 | locus YGL173C, strain kem1, hits give low values 0.994 | locus YGL227W, strain vid30, hits give low values 0.982 | locus YGL240W, strain doc1, hits give low values 0.987 | locus YGL248W, strain PDE1, hits give low values 0.997 | locus YGL253W, strain hxk2, hits give low values 0.994 | locus YGR135W, strain pre9, hits give low values 0.987 | locus YGR229C, strain SMI1, hits give low values 1 | locus YGR252W, strain gcn5, hits give low values 0.98 | locus YHR013C, strain ard1, hits give low values 1 | locus YHR027C, strain rpn1, hits give low values 0.991 | locus YHR030C, strain SLT2, hits give low values 0.986 and 0.998 | locus YHR079C, strain IRE1 (second series), hits give low values 0.994 | locus YHR079C, strain IRE1, hits give low values 0.985 | locus YHR094C, strain hxt1, hits give low values 0.991 | locus YHR129C, strain ARP1, hits give low values 0.989 | locus YHR142W, strain chs7, hits give low values 1 | locus YHR200W, strain rpn10, hits give low values 0.991 | locus YIL066C, strain RNR3, hits give low values 0.992 | locus YIL073C, strain SPO22, hits give low values 0.969 | locus YIL125W, strain kgd1, hits give low values 0.995 | locus YIR030C, strain dcg1, hits give low values 0.99 | locus YJL092W, strain hpr5, hits give low values 0.97 | locus YJL095W, strain BCK1 (second series), hits give low values 0.984 | locus YJL095W, strain BCK1, hits give low values 1.02 and 1 | locus YJL115W, strain asf1, hits give low values 0.969 | locus YJL129C, strain trk1, hits give low values 0.968 | locus YJL134W, strain LCB3, hits give low values 0.994 | locus YJL154C, strain vps35, hits give low values 0.991 | locus YJL164C, strain tpk1, hits give low values 1.01 | locus YJL166W, strain qcr8, hits give low values 0.987 | locus YJL168C, strain set2, hits give low values 0.997 | locus YJL187C, strain SWE1 (second series), hits give low values 0.995 | locus YJL187C, strain SWE1, hits give low values 0.996 | locus YJR043C, strain POL32, hits give low values 1.01 | locus YJR066W, strain TOR1, hits give low values 0.944 | locus YKL009W, strain mrt4, hits give low values 0.983
